# Inconclusive results are not listed. Entries that show only a call come without a potency. Activity calls are given as the source filed them. Unless noted, calls follow the shape of the dose curve; as a rule, active = well fitted curve in the direction sought with a large enough effect; inconclusive = small, poorly fitted or top-dose-only effect, or another doubt; inactive = no such curve, though single readings can be large or run the other way.
# Assay: qHTS for differential inhibitors of proliferation of Plasmodium falciparum line W2 (AID 1883);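 also: parasites grown with compound for 72 h before lysis and staining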; also: potency is read from the fitted curve at half-maximal effect
# Conditions: Potency: Plasmodium falciparum W2 proliferation inhibition; series mostly up to 28.7 µM
row,SMILES,Potency
1,CC1(C)CCC=[N+]1[O-],inactive
2,CC12C(=O)OC(=O)C1(C)C1CCC2O1 (stereo unspecified),2.51 µM (active)
3,COc1cc(C(O)CO)ccc1OS(=O)(=O)O (stereo unspecified),inactive
4,COc1ccccc1CNCCCCCCNCCCCCCCCNCCCCCCNCc1ccccc1OC,1 µM (active)
5,O=C(Nc1cccc(C(=O)Nc2ccc(S(=O)(=O)O)c3cc(S(=O)(=O)O)cc(S(=O)(=O)O)c23)c1)Nc1cccc(C(=O)Nc2ccc(S(=O)(=O)O)c3cc(S(=O)(=O)O)cc(S(=O)(=O)O)c23)c1,inactive
6,COc1cc2nc(N3CCN(C(=O)OCc4ccccc4)C(C(=O)NC(C)(C)C)C3)nc(N)c2cc1OC (stereo unspecified),2.24 µM (active)
7,O=S(=O)(c1cccc2c(I)cccc12)N1CCCNCC1,7.08 µM (active)
8,N#C/C(=C\c1ccc(O)c(O)c1)C(=O)NCc1ccccc1,11.2 µM (active)
9,CN1CCC[C@H]1c1cccnc1,inactive
10,O=C(O)c1cc(=O)c2c(Cl)cc(Cl)cc2[nH]1,inactive
11,O=C(Nc1ccccc1)c1cc([N+](=O)[O-])ccc1Cl,12.6 µM (active)
12,CN1CCc2cc(O)c(O)cc2C(c2ccccc2)C1 (stereo unspecified),10 µM (active)
13,CC(C)NCC(O)COc1cccc2ccccc12 (stereo unspecified),2.82 µM (active)
14,CCCN(CC1CC1)c1nc(C)nc(Nc2c(Cl)cc(Cl)cc2Cl)c1Cl,3.16 µM (active)
15,Fc1ccc(C(OCCCc2cnc[nH]2)c2ccc(F)cc2)cc1,0.794 µM (active)
16,O=C(O)[C@@H]1C[C@H](C(=O)O)N1,inactive
17,CC(=O)N[C@H](C(=O)O)C(C)(C)SN=O,inactive
18,NC(=O)C(=O)O,inactive
19,C[N+](C)(CCCCCC[N+](C)(C)CCCN1C(=O)c2cccc3cccc(c23)C1=O)CCCN1C(=O)c2cccc3cccc(c23)C1=O,0.631 µM (active)
20,NCCCCC(=O)O,inactive
21,C[C@@H](CN1CCC(Cc2ccccc2)CC1)[C@@H](O)c1ccc(O)cc1,4.47 µM (active)
22,NCCSSCCN,inactive

# Assay: qHTS for differential inhibitors of proliferation of Plasmodium falciparum line HB3 (AID 1886);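 also: parasites grown with compound for 72 h before SYBR Green readout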; also: potency is read from the fitted curve at half-maximal effect
# Conditions: Potency: Plasmodium falciparum HB3 proliferation inhibition; series mostly up to 28.7 µM
row,SMILES,Potency
1,Oc1cc2c(cc1O)CN(C(=S)NCCc1ccc(Cl)cc1)CCC2,8.91 µM (active)
2,CC1(C)CCC=[N+]1[O-],inactive
3,CC12C(=O)OC(=O)C1(C)C1CCC2O1 (stereo unspecified),3.98 µM (active)
4,COc1cc(C(O)CO)ccc1OS(=O)(=O)O (stereo unspecified),inactive
5,COc1ccccc1CNCCCCCCNCCCCCCCCNCCCCCCNCc1ccccc1OC,2 µM (active)
6,O=C(Nc1cccc(C(=O)Nc2ccc(S(=O)(=O)O)c3cc(S(=O)(=O)O)cc(S(=O)(=O)O)c23)c1)Nc1cccc(C(=O)Nc2ccc(S(=O)(=O)O)c3cc(S(=O)(=O)O)cc(S(=O)(=O)O)c23)c1,inactive
7,COc1cc2nc(N3CCN(C(=O)OCc4ccccc4)C(C(=O)NC(C)(C)C)C3)nc(N)c2cc1OC (stereo unspecified),7.94 µM (active)
8,O=c1[nH]c2cc([N+](=O)[O-])c([N+](=O)[O-])cc2[nH]c1=O,inactive
9,O=S(=O)(c1cccc2c(I)cccc12)N1CCCNCC1,inactive
10,O=C(O)[C@@H]1C[C@@H](C(=O)O)N1,inactive
11,N#C/C(=C\c1ccc(O)c(O)c1)C(=O)NCc1ccccc1,11.2 µM (active)
12,CCCCCCCCCCCCCCCCCC(=O)NCC(COP(=O)([O-])OCC[N+](C)(C)C)OCC (stereo unspecified),inactive
13,CN1CCC[C@H]1c1cccnc1,inactive
14,O=C(O)c1cc(=O)c2c(Cl)cc(Cl)cc2[nH]1,inactive
15,O=C(Nc1ccccc1)c1cc([N+](=O)[O-])ccc1Cl,10 µM (active)
16,CN1CCc2cc(O)c(O)cc2C(c2ccccc2)C1 (stereo unspecified),12.6 µM (active)
17,CC(C)NCC(O)COc1cccc2ccccc12 (stereo unspecified),12.6 µM (active)
18,CCCN(CC1CC1)c1nc(C)nc(Nc2c(Cl)cc(Cl)cc2Cl)c1Cl,4.47 µM (active)
19,Fc1ccc(C(OCCCc2cnc[nH]2)c2ccc(F)cc2)cc1,2.51 µM (active)
20,O=C(O)[C@@H]1C[C@H](C(=O)O)N1,inactive
21,CC(=O)N[C@H](C(=O)O)C(C)(C)SN=O,inactive
22,NC(=O)C(=O)O,inactive
23,C[N+](C)(CCCCCC[N+](C)(C)CCCN1C(=O)c2cccc3cccc(c23)C1=O)CCCN1C(=O)c2cccc3cccc(c23)C1=O,0.562 µM (active)
24,NCCCCC(=O)O,inactive
25,C[C@@H](CN1CCC(Cc2ccccc2)CC1)[C@@H](O)c1ccc(O)cc1,inactive
26,NCCSSCCN,inactive

# Assay: qHTS Assay for Modulators of Human Peripheral Myelin Protein 22 (PMP22) Expression/Activity (AID 1967; active = well fitted curve in the direction sought with a large enough effect in the signal ratio; the % refers to the signal ratio)
# Conditions: Cell-based PMP22 reporter, dual-color luciferase ratio, 0% = compound-free control cells, mouse Pmp22 promoter in mouse Schwann cells; series mostly up to 115 µM
# Outline: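 MSC80 mouse Schwann cells stably carrying Pmp22 promoter–green click beetle luciferase plus EF-alpha–red luciferase control were dosed for 24h at 37 °C. Dual-colour luminescence was filter-overlap corrected; %Activity came from green/red ratio versus untreated cells.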
row,SMILES,outcome
1,CC1(C)CCC=[N+]1[O-],inactive
2,COc1cc(C(O)CO)ccc1OS(=O)(=O)O (stereo unspecified),inactive
3,O=c1[nH]c2cc([N+](=O)[O-])c([N+](=O)[O-])cc2[nH]c1=O,inactive
4,O=C(O)[C@@H]1C[C@@H](C(=O)O)N1,inactive
5,CCCCCCCCCCCCCCCCCC(=O)NCC(COP(=O)([O-])OCC[N+](C)(C)C)OCC (stereo unspecified),inactive
6,CN1CCC[C@H]1c1cccnc1,inactive
7,O=C(O)c1cc(=O)c2c(Cl)cc(Cl)cc2[nH]1,inactive
8,CC(=O)N[C@H](C(=O)O)C(C)(C)SN=O,inactive
9,NC(=O)C(=O)O,inactive
10,C[N+](C)(CCCCCC[N+](C)(C)CCCN1C(=O)c2cccc3cccc(c23)C1=O)CCCN1C(=O)c2cccc3cccc(c23)C1=O,inactive
11,NCCCCC(=O)O,inactive
12,C[C@@H](CN1CCC(Cc2ccccc2)CC1)[C@@H](O)c1ccc(O)cc1,inactive
13,NCCSSCCN,inactive

# From PubChem BioAssay (NCATS)
